According to PubChem BioAssay (NCATS):
Inconclusive results are not listed. Active and inactive are the calls of the source. Unless noted, the call rests on the fitted dose curve; in most records, active means well fitted curve in the direction sought with a large enough effect; inconclusive means small, poorly fitted or top-dose-only effect, or another doubt; inactive means no such curve, though single readings can be large or run the other way.

Tests used:
[1] = molecular target: T1, Hexokinase-4 (Homo sapiens) + Glucokinase regulatory protein (Homo sapiens) (UniProt P35557+Q14397); assay: qHTS assay for inhibitors of recombinant human GCK-GKRP interaction: Diaphorase-coupled assay (AID 743205); conditions: G6PDH/diaphorase resorufin fluorescence; series mostly up to 57.5 µM
T1 sequence (P35557 whole entry, looked up): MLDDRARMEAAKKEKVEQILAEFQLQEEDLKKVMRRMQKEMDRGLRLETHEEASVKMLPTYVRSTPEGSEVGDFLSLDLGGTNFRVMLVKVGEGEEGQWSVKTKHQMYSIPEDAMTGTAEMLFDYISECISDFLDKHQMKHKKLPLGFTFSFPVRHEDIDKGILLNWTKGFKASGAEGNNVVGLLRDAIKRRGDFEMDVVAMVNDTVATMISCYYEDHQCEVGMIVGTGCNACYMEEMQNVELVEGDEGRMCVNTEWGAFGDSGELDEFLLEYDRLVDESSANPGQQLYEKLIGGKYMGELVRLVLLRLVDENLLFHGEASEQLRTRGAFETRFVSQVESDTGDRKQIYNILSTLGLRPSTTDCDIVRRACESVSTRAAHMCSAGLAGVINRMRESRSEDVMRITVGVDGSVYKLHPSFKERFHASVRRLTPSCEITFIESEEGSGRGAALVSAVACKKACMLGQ
T1 sequence (Q14397 whole entry, looked up): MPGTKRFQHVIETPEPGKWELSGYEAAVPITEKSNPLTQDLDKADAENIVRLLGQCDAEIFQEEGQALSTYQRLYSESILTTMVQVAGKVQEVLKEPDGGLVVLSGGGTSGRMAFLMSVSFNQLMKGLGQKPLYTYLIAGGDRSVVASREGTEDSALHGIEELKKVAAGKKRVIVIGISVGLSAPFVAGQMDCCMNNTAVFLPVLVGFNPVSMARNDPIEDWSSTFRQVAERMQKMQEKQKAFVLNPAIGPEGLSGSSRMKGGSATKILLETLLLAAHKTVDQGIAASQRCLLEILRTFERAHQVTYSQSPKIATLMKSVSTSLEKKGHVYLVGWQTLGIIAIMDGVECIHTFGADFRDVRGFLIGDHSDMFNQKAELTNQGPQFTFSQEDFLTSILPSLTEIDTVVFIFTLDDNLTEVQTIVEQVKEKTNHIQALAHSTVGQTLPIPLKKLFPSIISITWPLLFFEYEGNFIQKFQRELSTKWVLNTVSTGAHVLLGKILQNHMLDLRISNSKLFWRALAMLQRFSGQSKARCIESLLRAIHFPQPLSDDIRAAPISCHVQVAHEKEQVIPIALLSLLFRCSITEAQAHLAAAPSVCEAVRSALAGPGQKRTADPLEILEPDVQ
Procedure, shortened: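 Inhibitors of the GCK–GKRP complex relieve GKRP suppression of GCK, detected through a G6PDH–diaphorase cascade reducing resazurin. Human GST-GCK and FLAG-GKRP are used at 10 nM with 5 mM glucose and 0.4 mM ATP.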

[2] = qHTS Assay for Identifying Gametocytocidal Compounds (AID 743244); further: potency means the concentration at half of the fitted maximal effect;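 on max response: on the % scale 0 is the no-effect control and ±100 the full control effect; actives lower the fluorescent signal which means gametocytes are killed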; conditions: P. falciparum 3D7 stage III-V gametocytes, alamarBlue, 72 h; max response: stronger effect = lower value
Procedure, shortened: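 P. falciparum 3D7 stage III–V gametocytes (20,000 cells/well) were exposed to compounds for 72 h at 37 °C, 5% CO2. AlamarBlue was then added for 24 h; decreased resorufin fluorescence (Ex 525/Em 598 nm) indicated loss of viability.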

[3] = molecular target: T1, Hexokinase-4 (Homo sapiens) + Glucokinase regulatory protein (Homo sapiens); assay: qHTS assay for inhibitors of recombinant human GCK-GKRP interaction: HTRF assay (AID 743207); conditions: recombinant GCK-GKRP HTRF binding, 60 min; series mostly up to 57.5 µM;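 further: 0% = DMSO with GCK present and -100% = DMSO wells lacking GCK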
Procedure, shortened: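 Steps: dispense GCK–GKRP complex (5 nM each, GST- and FLAG-tagged) with 2 uM S6P; pin in compounds; add XL665/Eu-cryptate-labelled antibodies; incubate 60 min at room temperature; read time-resolved FRET at 665 and 615 nm.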

[4] = qHTS profiling for inhibitors of Plasmodium falciparum (3D7) proliferation (AID 743322);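 further: infected erythrocytes exposed to compound for 72 h before lysis; 100% = DMSO vehicle wells and 0% = 0.29 µM artemisinin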; conditions: P. falciparum 3D7 proliferation; at 28.7 µM (top of the series)
Procedure, shortened: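 Erythrocytes infected with P. falciparum (0.3% parasitemia, 2.5% hematocrit) incubated with compounds 72 h at 37 C, 5% CO2. Lysis with saponin/Triton buffer containing SYBR Green I, overnight at room temperature in the dark; DNA fluorescence (485/535 nm) normalised to 0.29 uM artemisinin and DMSO.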

[5] = qHTS profiling for inhibitors of Plasmodium falciparum (DD2) proliferation (AID 743323; call rule not given here); conditions: lower = more inhibition; at 28.7 µM (top of the series)
Procedure, shortened: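 P. falciparum Dd2-infected erythrocytes (0.3% parasitemia, 2.5% hematocrit) exposed 72 h at 37 C, 5% CO2. Lysis with SYBR Green, overnight at room temperature, fluorescence 485/535 nm; normalized to 0.29 uM artemisinin and DMSO.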

CN(N=O)c1ccc(O)c(O)c1
Potency [1]: inactive
Potency [2]: 1000 nM (active)

CN1C2CCC1CC(OC(c1ccccc1)c1ccccc1N)C2 (stereo not drawn)
Potency [1]: inactive
outcome [3]: inactive
max response [2]: 17.7% (inactive)

C[N+]1(C)CCc2cc3c(cc2[C@H]1[C@@H]1OC(=O)c2c1ccc1c2OCO1)OCO3
Potency [1]: inactive
outcome [3]: inactive
max response [2]: 19.2% (inactive)

CCC1(c2ccccc2)C(=O)NC(=O)NC1=O
max response [2]: 6% (inactive)

CC(=O)OO
max response [2]: -9.86% (inactive)

COc1ccc2c3c1O[C@H]1[C@@H](O)C=C[C@H]4[C@@H](C2)NCC[C@@]341
max response [2]: -9% (inactive)

C/C(=C\c1csc(C)n1)[C@@H]1C[C@@H]2O[C@]2(C)CCC[C@H](C)[C@H](O)[C@@H](C)C(=O)C(C)(C)[C@@H](O)CC(=O)O1
remaining parasite growth % (stronger effect = lower value) [4]: 11%
activity, percent of control [5]: 13%
